Here are results for 74 compounds from ChEMBL document CHEMBL3988442, “University of Dundee, Small-Polar-MMV Screening Library” (2021).

SMILES strings stand for the structures. About 13,000 (27%) of roughly 48,000 compounds showed an effect of 50% or more. The list shows a part of the results.

In the experiment the test system is Wolbachia pipientis. The experiment in a line: Anti-Wolbachia Cell-Based Screen. Particulars: 5 µM. Further details: scale not given: in the data most compounds retested in dose-response had high values. It is filed as functional.
Take `CC(C)CC(NC(=O)CSCC(N)=O)c1cccs1` (centres undefined): the “Percent Effect” value was determined as 3.191%.
Under `O=C(CCc1ccccn1)N1CCN(C(=O)CC2CCCCC2)CC1` stands -0.7864%.
Under `CC(C)NC(=O)CCNC(=O)CCc1cc(Br)cs1` stands -10.2%.
For the compound `CN1C(=O)C(c2cccnc2)CC12CCN(C(=O)c1ccc[nH]1)CC2` (centres undefined), the “Percent Effect” value is -0.8841%.
Next, `CC(O)c1cn(CC2CCN(C(=O)CN(C)C(C)C)CC2)nn1` (centres undefined): -14.32%; `Cc1ccc2c(c1)CCC21CCN(CCO)CC1`: 9.958%; `CCN(C(=O)NCc1ncc(C)c(OC)c1C)C(C)c1cccnc1` (centres undefined): -16.66%.
Under `O=C1COC2(COCCN(c3cnccn3)C2)CN1c1cccc(F)c1` (centres undefined) stands -3.492%; under `Cc1cccc(CN2CCC3(CC2)NC(=O)C[C@H]3c2cnn(C)c2)n1.O=C(O)C(F)(F)F`, 84.49%.
Next, `Cc1nc(C)c(CCN2CCC(Oc3ccccc3F)CC2)s1`: -50.47%.
With `Cc1ccccc1N1CC2(CCCCN2CC2CC2)CC1=O.O=C(O)C(F)(F)F` (centres undefined), the “Percent Effect” value was determined as 0.424%.
Under `O=C(NCc1cc(Cl)ccn1)NCc1ccco1` stands -0.04027%; under `Cc1ncc(-c2ccnc(N3CCC[C@@H]3CO)n2)c(-c2cccnc2)n1`, 102.7%.
`Cc1ccc2[nH]c(CNC(=O)C3CC4(CCNCC4)CN3C)nc2c1C` (centres undefined): the “Percent Effect” value was 105.7%.
As to `CSc1ccc(NC(=O)Cc2cccc(O)c2)nc1`, the “Percent Effect” value is -26.55%.
Next, `Cc1nc2cc(C(=O)N3C[C@@H](C(=O)O)[C@H](C4CC4)C3)ccc2[nH]1`: -4.344%; `c1cc2c(cc1CN1CCC(Cc3noc(C4CC4)n3)CC1)OCCO2`: 75.34%; `CC(C)c1cc(CN(C)C(=O)CN2CCCCC2=O)no1`: 112.2%.
With `O=C(CCc1ccccc1)N1CCn2cc(Cn3cncn3)nc2C1`, the “Percent Effect” value is on record as -11.69%.
For `Fc1cccc(CN2CCN(Cc3cscn3)CC2)c1`, the “Percent Effect” value was determined as -6.647%.
Next, `Cc1ccccc1-c1cc(NC(=O)NC2CCC(O)CC2)n(CCO)n1` (centres undefined): -35.4%; `Cc1cnn(C2CCCN(C(=O)C3=NN(C)C(=O)CC3)C2)c1` (centres undefined): 5.956%; `O=C(NCc1ccccn1)N1CC=C(c2ccccc2)CC1`: 32.63%.
Under `O=C1CC2(CCCCN2C(=O)c2cccs2)CN1CC1CC1` (centres undefined) stands 78.16%.
With `Cc1oc(-c2ccc(F)cc2)nc1CN1CCOCS1(=O)=O`, the “Percent Effect” value is 1.059%.
Under `Cc1ccc(C2CCCN2CC(=O)N(CCC#N)c2ccccc2)cc1` (centres undefined) stands 5.667%.
Under `COc1ccc(Cl)cc1C(=O)N(C)Cc1cc(C)on1` stands -1.731%; under `Cc1noc(C)c1C1CCCN1C(=O)CN1CC2(CCNCC2)OC1=O` (centres undefined), -18.41%; under `COCC1CC2(CCN(C(=O)c3occc3C)CC2)CN1C(C)C.O=C(O)C(F)(F)F` (centres undefined), 98.04%.
Under `CC(C)OCCCNC(=O)CN1CCC(N2CCN(C)C2=O)CC1` stands -1.952%.
`Cc1nc2cc(O)nn2c(C)c1CCC(=O)NCCc1ccccc1`: the “Percent Effect” value is 85.91%.
Under `CCc1c(C)nn2c(O)cc(C3CCN(C(=O)C4CC4)C3)nc12` (centres undefined) stands 96.58%.
Under `CCCN1CCC(NC(=O)Nc2ccc(OC)c(OC)c2)CC1` stands 8.494%; under `Cc1nc(C)c(Cc2nc(C3CC3)n[nH]2)c(=O)[nH]1`, -38.01%; under `COCCc1noc(CN2CCOC(Cn3cc(C)cn3)C2)n1` (centres undefined), 92.63%.
Under `CC1CN(C)CCN1C(=O)c1cccn1Cc1ccncc1` (centres undefined) stands 17.94%; under `CC(=O)N1CCC2(CC1)CN(C)CC[C@H]2C(F)(F)F.Cl`, -1.973%; under `CCOC(=O)CCNC(=O)c1cccc2ccc(C)nc12`, -7.02%.
In the case of `Cc1cnn(C2CN(CC(O)c3ccccc3)C2)c1` (centres undefined), the “Percent Effect” value stood at 7.133%.
Next, `Cc1ccc(C(=O)N2CCOC(c3nc(C(C)(C)C)n[nH]3)C2)c(=O)[nH]1` (centres undefined): -10.02%; `Cc1nc(CN2C[C@@H]3CN(C(=O)[C@H]4CCCO4)C[C@@H]3C2=O)cs1.O=C(O)C(F)(F)F`: -7.059%; `Clc1snnc1CN1CCOC(CNc2cccnn2)C1` (centres undefined): -2.392%.
With `CCC(CC)C(O)CNC(=O)Nc1cccc(-c2nccn2C)c1` (centres undefined), the “Percent Effect” value was 17.02%.
Under `CC(O)CN1CCC(CNCc2ccccc2Br)CC1` (centres undefined) stands -8.503%; under `CCOc1ncccc1C(=O)N1CCCC(c2nccn2CCOC)C1` (centres undefined), -5.342%.
Under `Cc1cc(C)n(Cc2cc(C(=O)N3CCCC3c3ccccn3)n[nH]2)n1` (centres undefined) stands 101.3%; under `Cc1oncc1C(=O)N[C@@H]1CN(Cc2ccoc2)C[C@@H]2CCCO[C@@H]21.O=C(O)C(F)(F)F`, 105.5%; under `O=C1N[C@H]2OCCC[C@H]2[C@H](c2ccccc2)N1`, 111.8%.
As for `CCCc1nc(N2CCCC(CCOC)C2)c2cnn(C)c2n1` (centres undefined), the “Percent Effect” value is on record as 105.9%.
Next, `Cc1nn(C)c(N(C)C)c1CNCc1cccnc1N1CCOCC1`: 75.62%; `CN(C)C(C(=O)N1CCN(CCn2cccc2)CC1)c1cccc(F)c1` (centres undefined): -3.926%; `OCC1(O)CCN(Cc2ccc(-c3cc[nH]n3)s2)CC1`: -3.236%.
In the case of `O=C(NCc1ccc(Cl)s1)c1cc(CN2CCCC(O)C2)on1` (centres undefined), the “Percent Effect” value is recorded as 3.439%.
Next, `CCCc1cc(C(=O)NCCC2=CCCCC2)[nH]n1`: -0.1472%; `CC[C@H](C)[C@H](N)C(=O)N1CC(=O)c2sc(Nc3ccc(F)cc3)nc2C1`: 106.2%.
Next, `Cc1cc(C)nc(N2CCC(C(=O)Nc3ccc(C(C)C)cc3)CC2)n1`: 135.6%; `CCc1nc(C)c(C(=O)N2CCCC(c3noc(C)n3)C2)s1` (centres undefined): -3.627%; `COC(=O)c1ccc(N2CCN(CCC#N)C(C)C2)cc1` (centres undefined): 9.254%.
On to `CCCNC(=O)N1CCc2ccc(S(=O)(=O)N3CCCC3)cc2C1`, for which the “Percent Effect” value is -4.985%.
Next, `O=C(c1cc2c([nH]c1=O)CCC2)N1CCCCCC1c1ccncc1` (centres undefined): 23.88%; `COc1c(F)ccc(C(=O)N2CC[C@H](CO)[C@@H](O)C2)c1F`: 0.1381%.
Under `Cc1cc(CN2CCN(C(=O)NC(C)Cn3ccnc3)CC2)no1` (centres undefined) stands -2.401%.
Under `Cc1ccc(C(=O)N2C[C@H](OCc3cccnc3)[C@H]3COC[C@H]32)cn1` stands 93.92%; under `CC(C)n1cc(C(=O)NCCc2cn3ccsc3n2)cn1`, -2.025%.
As to `COCCNC(=O)[C@H]1C[C@@H]2CCN(c3ncccn3)C[C@@H]2O1`, the “Percent Effect” value is listed as 107.5%.
Next, `CN(C)CCOCc1nnc2n1CCN(CC1CC1)CC2.O=C(O)C(F)(F)F.O=C(O)C(F)(F)F`: 103.3%.
Under `CC(C)(C)C(=O)N1CCCC1c1ccc(C(=O)N2CCOCC2)s1` (centres undefined) stands -16.89%.
Under `Cc1cc(-c2cnn(CCNC(=O)c3snnc3C)c2C2CC2)on1` stands 141.4%; under `CNc1nc(C)c(C(=O)N2CCCCC2CCN2CCOCC2)s1` (centres undefined), -13.11%; under `Cc1cc(F)ccc1S(=O)(=O)NCc1[nH]ncc1Br`, 19.22%.
Regarding `N#Cc1ccc(CSCCN2CCOCC2)cc1`, the “Percent Effect” value is listed as -1.754%.
With `COCCN(C)C(=O)Nc1ccc2c(ccn2CC(=O)N(C)C)c1`, the “Percent Effect” value stood at 5.654%.
Turning to `CC(C)c1noc(C[S+]([O-])CC(=O)Nc2ccc(F)c(F)c2)n1` (centres undefined), the “Percent Effect” value is -5.19%.
For `O=C(NC1CC1)N1CC[C@H]2[C@H]1CCN2c1nncs1.O=C(O)C(F)(F)F`, the “Percent Effect” value is 6.883%.
